Source: the supplement of paper PMC6089552
Hit rate of the full screen: of about 3,200 compounds, about 300 (9.4%) showed activity. What follows is part of a selection rich in actives, with near analogues and random picks from the rest.

System: A673/TR/shEF
Assay: cell viability (LOESS-normalised, relative to median of negative controls) (log2 ratio); higher = more viable cells (less compound effect), active = hit call of the paper (over 3 MAD below the median)
Details: treatment time: 72 h
Outline: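 Doxycycline, present or absent from 24 h before compounds, was used to induce EWS-FLI1 shRNA knockdown in A673/TR/shEF Ewing sarcoma cells at 1,500 per well in 384-well plates. Cells then received library compounds at two or more concentrations, or DMSO controls, for three days. Viability was measured by CellTiter-Glo luminescence on an Envision reader, and per-plate LOESS correction, division by the negative-control median and log2 transformation followed.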

[1] = 0.25 µM, library screen: screen1, EWS-FLI1 expression: high (no doxycycline)
[2] = 0.25 µM, library screen: screen1, EWS-FLI1 expression: low (doxycycline-induced shRNA knockdown)
[3] = 2.5 µM, library screen: screen1, EWS-FLI1 expression: high (no doxycycline)
[4] = 2.5 µM, library screen: screen1, EWS-FLI1 expression: low (doxycycline-induced shRNA knockdown)
[5] = 0.103 µM, library screen: screen3, EWS-FLI1 expression: high (no doxycycline)
[6] = 0.103 µM, library screen: screen3, EWS-FLI1 expression: low (doxycycline-induced shRNA knockdown)
[7] = 0.308 µM, library screen: screen3, EWS-FLI1 expression: high (no doxycycline)
[8] = 0.308 µM, library screen: screen3, EWS-FLI1 expression: low (doxycycline-induced shRNA knockdown)
[9] = 0.926 µM, library screen: screen3, EWS-FLI1 expression: high (no doxycycline)
[10] = 0.926 µM, library screen: screen3, EWS-FLI1 expression: low (doxycycline-induced shRNA knockdown)
[11] = 2.8 µM, library screen: screen3, EWS-FLI1 expression: high (no doxycycline)
[12] = 2.8 µM, library screen: screen3, EWS-FLI1 expression: low (doxycycline-induced shRNA knockdown)
[13] = 8.3 µM, library screen: screen3, EWS-FLI1 expression: high (no doxycycline)
[14] = 8.3 µM, library screen: screen3, EWS-FLI1 expression: low (doxycycline-induced shRNA knockdown)
[15] = 25 µM, library screen: screen3, EWS-FLI1 expression: high (no doxycycline)
[16] = 25 µM, library screen: screen3, EWS-FLI1 expression: low (doxycycline-induced shRNA knockdown)
[17] = 0.25 µM, library screen: screen2, EWS-FLI1 expression: high (no doxycycline)
[18] = 0.25 µM, library screen: screen2, EWS-FLI1 expression: low (doxycycline-induced shRNA knockdown)
[19] = 2.5 µM, library screen: screen2, EWS-FLI1 expression: high (no doxycycline)
[20] = 2.5 µM, library screen: screen2, EWS-FLI1 expression: low (doxycycline-induced shRNA knockdown)

Measured: cell viability (log2)

O=C(O)[C@@H]1C2CC3c4[nH]c5ccccc5c4CCN3CC2CC[C@@H]1O (stereo not given in full)
inactive: [1] 0.0321 | [2] 0.0471 | [3] 0.097 | [4] 0.142

Nc1ncn([C@H]2C[C@H](O)[C@@H](CO)O2)c(=O)n1
inactive: [5] -0.0304 | [6] 0.0527 | [7] -0.025 | [8] 0.0562 | [9] -0.0731 | [10] 0.022 | [11] -0.0569 | [12] 0.0493 | [13] -0.0462 | [14] 0.058 | [15] -0.117 | [16] 0.0388

NC(=O)c1ncn([C@@H]2O[C@H](CO)[C@@H](O)[C@H]2O)n1
inactive: [5] 0.0479 | [6] -0.00301 | [1] 0.0242 | [2] -0.0375 | [17] 0.0942 | [18] 0.138 | [7] 0.00539 | [8] 0.013 | [9] 0.012 | [10] 0.0638 | [3] 0.0898 | [4] -0.0568 | [19] 0.148 | [20] 0.053 | [11] -0.0142 | [12] -0.0276 | [13] 0.0371 | [14] 0.0291 | [15] 0.13 | [16] 0.0392

Nc1ccn([C@@H]2O[C@H](CO)[C@@H](O)[C@@H]2O)c(=O)n1
active: [5] -0.206 | [17] -0.179 | [9] -0.377 | [3] -0.85 | [19] -1.17 | [11] -0.966 | [13] -1.5 | [14] -0.184 | [15] -2.24 | [16] -0.544
inactive: [6] -0.0158 | [1] 0.0194 | [2] 0.174 | [18] 0.162 | [7] -0.0966 | [8] 0.00929 | [10] -0.00593 | [4] 0.0115 | [20] -0.0511 | [12] -0.023

NC(=O)c1ncn([C@@H]2O[C@H](CO)[C@@H](O)[C@H]2O)c1N
inactive: [5] 0.135 | [6] 0.0617 | [7] 0.0707 | [8] 0.0876 | [9] 0.088 | [10] 0.0588 | [11] 0.1 | [12] 0.0775 | [13] 0.0463 | [14] 0.126 | [15] 0.13 | [16] 0.087

Nc1ncn([C@@H]2O[C@H](CO)[C@@H](O)[C@H]2O)c(=O)n1
active: 25 µM, library screen: screen2, EWS-FLI1 expression: high (no doxycycline) -0.117
inactive: 0.025 µM, library screen: screen2, EWS-FLI1 expression: high (no doxycycline) 0.00187 | 0.025 µM, library screen: screen2, EWS-FLI1 expression: low (doxycycline-induced shRNA knockdown) 0.0749 | [1] 0.0677 | [2] 0.0883 | [17] 0.0549 | [18] 0.0892 | [3] 0.046 | [4] 0.161 | [19] 0.0659 | [20] 0.0803 | 25 µM, library screen: screen2, EWS-FLI1 expression: low (doxycycline-induced shRNA knockdown) -0.00278

Nc1ccn([C@@H]2CS[C@H](CO)O2)c(=O)n1
inactive: [5] 0.125 | [6] 0.0191 | [7] 0.0768 | [8] 0.0559 | [9] 0.0245 | [10] 0.0926 | [11] 0.132 | [12] 0.0391 | [13] 0.0536 | [14] 0.0703 | [15] 0.101 | [16] 0.0951

NC(=O)c1ncn([C@@H]2O[C@H](CO)[C@@H](O)[C@H]2O)c1O
inactive: [1] 0.115 | [2] 0.116 | [17] 0.21 | [18] 0.141 | [3] 0.0737 | [4] 0.176 | [19] 0.0545 | [20] 0.0404

Nc1ccn([C@@H]2O[C@H](CO)[C@@H](O)C2(F)F)c(=O)n1
active: [5] -1.19 | [6] -0.155 | [7] -1.43 | [8] -0.392 | [9] -1.81 | [10] -0.473 | [11] -1.98 | [12] -0.588 | [13] -2.08 | [14] -0.562 | [15] -2.16 | [16] -0.572

Nc1ccn([C@@H]2O[C@H](CO)[C@@H](O)[C@H]2O)c(=O)n1
inactive: [1] 0.138 | [2] 0.019 | [3] 0.237 | [4] 0.0416

C[N+](C)(C)CCOP(=O)([O-])OP(=O)(O)OC[C@H]1O[C@@H](n2ccc(N)nc2=O)[C@H](O)[C@@H]1O
inactive: [17] 0.0983 | [18] 0.0319 | [19] 0.095 | [20] 0.0926

N=c1ccn2c(n1)O[C@H]1[C@H](O)[C@@H](CO)O[C@H]12
inactive: [2] 0.0178 | [18] 0.0732 | [20] 0.0215
active: [1] -0.254 | [17] -0.122 | [3] -1.03 | [4] -0.19 | [19] -0.641

Nc1ccn([C@H]2CC[C@@H](CO)O2)c(=O)n1
inactive: [5] 0.122 | [6] 0.0536 | [17] 0.188 | [18] 0.111 | [7] 0.116 | [8] 0.0808 | [9] 0.123 | [10] 0.139 | [19] 0.0418 | [20] 0.107 | [11] 0.148 | [12] 0.0816 | [13] 0.0629 | [14] 0.0663 | [15] 0.132 | [16] 0.176

CC(=O)Oc1ccc2c(c1)CCC1C2CCC2(C)C(=O)CCC12 (stereo not given)
inactive: [1] 0.0434 | [2] -0.0193 | [3] 0.146 | [4] 0.0428

N.N.N.N.N.O.[Ru+2]
inactive: [17] 0.216 | [18] 0.0909 | [19] 0.256 | [20] 0.0639

CCC/C=C/C=C/C1CC(O)C(O)C(=O)C1C=O (stereo not given)
inactive: [1] -0.0508 | [2] 0.0579 | [3] 0.0447 | [4] 0.105

C=C1CC[C@@H]2[C@H](CC2(C)C)C(=O)CC[C@@H]1O
inactive: [1] 0.0475 | [2] 0.00133 | [3] 0.0814 | [4] 0.0623

C=C1C(C)(C)[C@@]2(Cl)C(Cl)[C@]1(Cl)C(Cl)(Cl)C2(Cl)Cl (stereo not given in full)
inactive: [1] 0.0218 | [2] 0.106 | [3] 0.0433 | [4] 0.0358

COc1ccccc1CN1CCN(Cc2ccc(OC)c(OC)c2OC)CC1
inactive: [1] 0.0684 | [2] 0.104 | [3] 0.0567 | [4] 0.0723

CC[C@H]1OC(=O)[C@H](C)[C@@H](O[C@H]2C[C@@](C)(OC)[C@@H](O)[C@H](C)O2)[C@H](C)[C@@H](O[C@@H]2O[C@H](C)C[C@H](N(C)C)[C@H]2O)[C@](C)(O)C[C@@H](C)/C(=N/OCOCCOC)[C@H](C)[C@@H](O)[C@]1(C)O
inactive: [1] 0.13 | [2] 0.107 | [3] 0.122 | [4] 0.103

C/C=C/CC(C)C(O)C1C(=O)NC(CC)C(=O)N(C)CC(=O)N(C)C(CC(C)C)C(=O)NC(C(C)C)C(=O)N(C)C(CC(C)C)C(=O)NC(C)C(=O)NC(C)C(=O)N(C)C(CC(C)C)C(=O)N(C)C(CC(C)C)C(=O)N(C)C(C(C)C)C(=O)N1C (stereo not given)
inactive: [1] 0.0736 | [2] 0.0415 | [17] 0.25 | [18] 0.127 | [3] 0.0328 | [4] 0.00672 | [19] 0.11 | [20] 0.104

CC(C)(O)[C@@H]1CC[C@](C)([C@H]2[C@@H](O)C[C@@]3(C)[C@@H]4C[C@H](O[C@@H]5O[C@H](CO)[C@@H](O)[C@H](O)[C@H]5O)[C@H]5C(C)(C)[C@@H](O[C@@H]6OC[C@@H](O)[C@H](O)[C@H]6O)CC[C@@]56C[C@@]46CC[C@]23C)O1
inactive: [5] 0.0688 | [6] 0.0886 | [7] 0.0588 | [8] 0.038 | [9] 0.056 | [10] 0.105 | [11] 0.044 | [12] -0.00938 | [13] 0.0806 | [14] 0.0911 | [15] 0.0188 | [16] 0.0301

CC(=O)O[C@H]1CC[C@@]2(C)[C@@H](CC[C@@H]3[C@@H]2CC[C@]2(C)[C@@H]4[C@H](C[C@@H]32)O[C@]2(CC[C@@H](C)CO2)[C@H]4C)C1
inactive: [1] 0.0876 | [2] 0.0708 | [3] 0.176 | [4] 0.151

CC1=C(Cl)C(O)=CC(=O)C12Oc1cc(O)c(Cl)c(C)c1C2=O (stereo not given)
inactive: [1] 0.0863 | [2] 0.0945 | [3] 0.127 | [4] 0.13

CSCC[C@H](NC=O)C(=O)N[C@@H](Cc1ccccc1)C(=O)O
inactive: [1] 0.0894 | [2] 0.169 | [3] 0.0791 | [4] 0.113

C/C=C(/C)C(=O)O[C@@H]1c2c(ccc3ccc(=O)oc23)OC(C)(C)[C@@H]1OC(C)=O
inactive: [1] -0.0115 | [2] 0.00938 | [3] 0.181 | [4] 0.0803

C[C@@H]1O[C@@H](O[C@H]2[C@H](O[C@H]3CC[C@@]4(C)[C@@H](CC[C@]5(C)[C@@H]4CC=C4[C@@H]6CC(C)(C)CC[C@]6(C(=O)O)CC[C@]45C)[C@]3(C)CO)OC[C@H](O)[C@@H]2O)[C@H](O)[C@H](O)[C@H]1O
inactive: [1] 0.0421 | [2] 0.11 | [3] 0.089 | [4] 0.0617

CC(=O)N1CCN(c2nc(-c3ccccc3)c3cc(Br)ccc3n2)CC1
inactive: [1] 0.0769 | [2] 0.0692 | [3] 0.115 | [4] 0.105

COc1ccccc1/C=C/c1nc(O)c([N+](=O)[O-])c(=O)[nH]1
inactive: [1] 0.123 | [2] 0.138 | [3] 0.0902 | [4] 0.00102
